Results as given in PubChem BioAssay AID624405 (Broad Institute, 2012).
The campaign covered roughly 1,900 compounds. About 250 (13%) were called active. Roughly 4% stayed inconclusive and do not appear here.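 How the source made its calls: active means fitted curve reaches 40% rescue activity at or below the top valid dose, in every test run; inconclusive means test runs disagree, some active and some inactive; inactive means every run misses the threshold or moves the wrong way.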 These entries were drawn from the full list. Results with a measured potency or affinity are listed apart.

Experiment: suppressors of statin myotoxicity in myotubes, dose response, cell-based, C2C12 myotubes, ATP luminescence, cherry pick (AID 624405);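 further: myotubes are challenged with simvastatin at 10 µM to lower ATP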
Settings: C2C12 myotubes + simvastatin, 48 h, scaled: DMSO wells 0, geranylgeraniol wells 100; series mostly up to 19.5 µM

SMILES	outcome
Cc1cc(C)c2c(CN3CCN(Cc4ccc5c(c4)OCO5)CC3)cc(=O)oc2c1	inactive
C[C@H](CO)N1C[C@H](C)[C@@H](CN(C)Cc2ccc(C(F)(F)F)cc2)Oc2ccc(NS(=O)(=O)c3ccc(Cl)cc3)cc2CC1=O	inactive
C[C@@H]1CCCCO[C@@H](CN(C)Cc2ccc(C(F)(F)F)cc2)[C@H](C)CN([C@@H](C)CO)C(=O)c2cc(NS(=O)(=O)c3cccs3)ccc2O1	inactive
Cc1ccc(-c2cnc3c(c2)C(=O)N([C@H](C)CO)C[C@H](C)[C@@H](CN(C)C(=O)Cc2ccccc2)O3)cc1	inactive
CCC(C)(C)NC(=O)CN(C(=O)CNS(=O)(=O)c1ccccc1)c1ccccc1	inactive
COc1ccc(CN2[C@@H](CO)[C@@H]3c4ccccc4N(C(=O)c4ccccc4)C[C@@H]32)cc1	inactive
Fc1ccc(C(c2nnnn2C2CCCC2)N2CCN(Cc3ccccc3)CC2)cc1 (stereo unspecified)	inactive
CC(C)CC(c1nnnn1C1CCCC1)N1CCN(c2ccccc2F)CC1 (stereo unspecified)	inactive
Cc1ccc(NS(=O)(=O)c2ccc(C)c(C(=O)N3CCN(C)CC3)c2)cc1	inactive
Cc1ccc(-n2c(=O)cc(N3CCN(C(=O)c4ccco4)CC3)[nH]c2=O)cc1	inactive
COc1ccc(Oc2coc3c(CN(C)C)c(O)ccc3c2=O)cc1	inactive
O=C(Nc1ccc(N2CCN(C(=O)c3ccccc3)CC2)c(Cl)c1)c1ccco1	inactive
Cc1cc(N2CCN(c3nnnn3-c3ccccc3)CC2)n2ncnc2n1	inactive
C=CCSc1nnc(CSc2nc3sc4c(c3c(=O)[nH]2)CCCC4)n1-c1ccccc1	inactive
C[C@@H]1CN([C@@H](C)CO)C(=O)c2cc(C#CC3CCCCC3)cnc2O[C@H]1CN(C)C(=O)C1CCCCC1	inactive
COc1cc2c(cc1OC)C(c1cc(OC)c(OC)c(OC)c1)NCC2 (stereo unspecified)	inactive
C[C@@H]1CCCCO[C@H](CN(C)C(=O)Nc2cccc3ccccc23)[C@@H](C)CN([C@H](C)CO)C(=O)c2cc(NS(=O)(=O)c3ccc(Cl)cc3)ccc2O1	inactive
CCN(CC)C(=O)c1sc(N)c(C#N)c1C	inactive
COc1ccc(CN(C)C[C@H]2OCCCC[C@H](C)Oc3ccc(NC(=O)NC(C)C)cc3C(=O)N([C@@H](C)CO)C[C@H]2C)cc1	inactive
CS(=O)(=O)N1CCN(c2cccc(Cl)n2)CC1	inactive
O=C(c1ccccc1CCc1ccccc1)N1CCOCC1	inactive
C[C@@H]1CCCCO[C@H](CN(C)S(=O)(=O)c2ccc(F)cc2)[C@H](C)CN([C@@H](C)CO)C(=O)c2cc(NC(=O)Cc3ccccc3)ccc2O1	inactive
Cc1ccccc1C(=O)NCc1nnc(SCC(=O)N2CCN(c3ccccc3)CC2)n1C	inactive

SMILES	outcome
C[C@@H]1CN([C@H](C)CO)C(=O)c2cccc(NC(=O)c3ccc(-c4nccs4)cc3)c2O[C@@H]1CN(C)C(=O)Nc1cccc2ccccc12	inactive
C[C@H]1CN([C@@H](C)CO)C(=O)Cc2cc(NC(=O)Nc3ccc4c(c3)OCO4)ccc2O[C@@H]1CN(C)Cc1ccc(-c2ccccc2)cc1	inactive
C[C@H](CO)N1C[C@H](C)[C@@H](CN(C)Cc2ccc(-c3ccccc3)cc2)Oc2ccc(NC(=O)Nc3ccc4c(c3)OCO4)cc2CC1=O	inactive
C[C@@H]1CCCCO[C@@H](CN(C)S(=O)(=O)c2ccc(F)cc2)[C@H](C)CN([C@@H](C)CO)C(=O)c2cc(NC(=O)Nc3cccc4ccccc34)ccc2O1	inactive
C[C@@H]1CN([C@@H](C)CO)S(=O)(=O)c2ccc(/C=C/c3ccccc3)cc2O[C@@H]1CN(C)C(=O)NC1CCCC1	inactive
CCCn1c(SCC(=O)c2ccc(OC)c(OC)c2)nc2c1c(=O)n(C)c(=O)n2C	inactive
Cc1ccc(N(C(=O)Cn2nnc3ccccc32)C(C(=O)NCc2ccco2)c2ccc(C)o2)cc1 (stereo unspecified)	inactive
C[C@@H]1CN([C@H](C)CO)C(=O)Cc2cc(NS(=O)(=O)c3ccc(F)cc3)ccc2O[C@H]1CN(C)Cc1ccc(Cl)c(Cl)c1	inactive
C[C@@H]1CN([C@H](C)CO)C(=O)Cc2cc(NS(=O)(=O)c3ccc(F)cc3)ccc2O[C@H]1CN(C)Cc1ccc(C(F)(F)F)cc1	inactive
C[C@@H]1CN([C@H](C)CO)C(=O)Cc2cc(NS(=O)(=O)c3ccc(F)cc3)ccc2O[C@@H]1CN(C)Cc1ccc(Cl)c(Cl)c1	inactive
C[C@@H]1CN([C@H](C)CO)C(=O)Cc2cc(NS(=O)(=O)c3ccc(F)cc3)ccc2O[C@@H]1CN(C)Cc1ccc(C(F)(F)F)cc1	inactive
C[C@@H]1CN([C@@H](C)CO)C(=O)Cc2cc(NS(=O)(=O)c3ccc(Cl)cc3)ccc2O[C@H]1CN(C)Cc1ccc(Cl)c(Cl)c1	inactive
C[C@H](CO)N1C[C@H](C)[C@@H](CN(C)Cc2ccc(Cl)c(Cl)c2)Oc2ccc(NS(=O)(=O)c3ccc(Cl)cc3)cc2CC1=O	inactive
CCCCc1ccc(S(=O)(=O)NCCc2ccncc2)cc1	inactive
C[C@H](CO)N1C[C@H](C)[C@H](CN(C)S(=O)(=O)c2ccc(F)cc2)Oc2ncc(C#Cc3cccc(F)c3)cc2C1=O	inactive
CCOC(=O)C1(C)NC(c2ccc(N(C)C)cc2)C2C(=O)N(c3ccc(OC)cc3)C(=O)C21 (stereo unspecified)	inactive
C[C@@H]1CN([C@@H](C)CO)C(=O)c2cc(NS(C)(=O)=O)ccc2O[C@@H](C)CCCCO[C@@H]1CN(C)S(=O)(=O)c1ccc(Cl)cc1	inactive
CCOc1nc(Nc2ccc(F)cc2)nc(N2CCN(c3ccc(OC)cc3)CC2)n1	inactive
C[C@H]1CN([C@@H](C)CO)C(=O)c2cc(NC(=O)Nc3ccc4c(c3)OCO4)ccc2O[C@@H]1CN(C)C(=O)Nc1ccc(C(F)(F)F)cc1	inactive
O=C(CN(Cc1ccccc1C(F)(F)F)C(=O)CNC(=O)c1ccco1)NC1CCCC1	inactive
Cc1cc(Cl)c(S(=O)(=O)N2CC(C)OC(C)C2)cc1OCC(N)=O (stereo unspecified)	inactive
C[C@@H]1CN([C@@H](C)CO)C(=O)c2cc(NC(=O)CCC(F)(F)F)ccc2O[C@@H](C)CCCCO[C@@H]1CN(C)Cc1ccc(C(F)(F)F)cc1	inactive
Cc1ccc(C(=O)Nc2c(C(=O)N3CCOCC3)cnn2-c2ccccc2)cc1	inactive
